Reference: PubChem BioAssay (NCATS)
Results filed as inconclusive are left out. Activity calls are given as the source filed them. Calls come from the whole dose curve; as a rule, active = well fitted curve in the direction sought with a large enough effect; inconclusive = small, poorly fitted or top-dose-only effect, or another doubt; inactive = no such curve, though single readings can be large; an effect the other way counts as inactive or inconclusive.

tested on: not listed separately; test: Primary fluorescence-based thiol-reactive (MSTI) qHTS assay for identification of artifact compounds. (AID 1845221); settings: MSTI thiol-reactivity probe, 1 h; series mostly up to 53.8 µM; activity change, negative = thiol reactive: at the top concentration;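 note: thiol-reactive compounds lower the probe fluorescence signal; nearly all actives have a fitted effect of over 65% in size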
Outline: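 Probe: MSTI 4 uM, PBS pH 7.4, 2% DMSO. Incubation 1 h, RT, light-protected. Readout fluorescence 525/598 nm.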

Row | Structure (SMILES) | activity change, negative = thiol reactive
1 | Cc1cc(C(C)Nc2ccccc2)c2nc(N3CCOCC3)cc(=O)n2c1 (centres undefined) | 30.3% (inactive)
2 | CCNC(=O)c1noc(-c2cc(C(C)C)c(O)cc2O)c1-c1ccc(CN2CCOCC2)cc1 | 82.7% (inactive)
3 | O=C(Nc1ccc(OC(F)(F)F)cc1)c1sccc1NCc1ccnc2ccccc12 | 42.8% (inactive)

tested on: Nanoluciferase (engineered Oplophorus gracilirostris luciferase); test: Primary Nanoluciferase (NLuc) qHTS assay for identification of artifact compounds. (AID 1845222); settings: NLuc-conditioned medium, Nano-Glo luminescence, 5 min; series mostly up to 54.1 µM; activity, negative = inhibition: at the top concentration;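 note: NLuc secreted into diluted conditioned medium of S16 cells; 0% = DMSO and -100% = no enzyme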
Outline: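 NLuc from S16 cell medium (1:55) plus test compounds, 15 min, room temperature. Luminescence after Nano-Glo (1:100) addition, 5 min.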

Row | Structure (SMILES) | activity, negative = inhibition
4 | Nc1[nH]nc2nnc(-c3c(-c4ccccc4)nn4ccccc34)cc12 | -12.1% (inactive)
5 | C[C@@H]1CCO[C@H]2Cn3cc(C(=O)NCc4ccc(F)cc4F)c(=O)c(O)c3C(=O)N12 | -2.17% (inactive)
6 | c1ccc(CNc2nc(N3CCOc4ccccc43)nc3c2CCCC3)cc1 | 0% (inactive)
7 | CC1=C[C@@H]2[C@@H]([C@@H](O)C[C@@]3(C)[C@H]2C[C@@H](C)[C@]3(O)C(=O)CO)[C@@]2(C)Cc3cnn(-c4ccccc4)c3C=C12 | 3.32% (inactive)
8 | C[C@H](c1ccc(F)cc1CCCC(=O)O)N(c1cc(F)ccc1F)S(=O)(=O)c1ccc(Cl)cc1 | -19.9% (inactive)
9 | Cc1cc(-c2ncc(CC(=O)Nc3ccc(-c4cnccn4)cn3)cc2C)ccn1 | -13.9% (inactive)
10 | COc1nc(C)cnc1NS(=O)(=O)c1cccnc1-c1ccc(-c2nnco2)cc1 | -14.8% (inactive)
11 | CN(C)c1ccc(-c2nc3ncc(Cl)c(N4CCN(CC(=O)Nc5nccs5)CC4)c3[nH]2)cc1 | -0.783% [at 25.7 µM] (inactive)
12 | Cc1nc(C(=O)NCC(=O)O)c(O)c2ccc(Oc3ccccc3)cc12 | -13.4% (inactive)
13 | O=C(CCCN1CCN(c2ccc(F)cc2)CC1)NC1c2ccccc2CSc2ccccc21 (centres undefined) | 1.03% (inactive)
14 | COc1ccc(-c2nc3ccc(C4=NNC(=O)CC4C)cc3[nH]2)cc1 (centres undefined) | -4.57% (inactive)
15 | CN1C(=O)C(Cc2c[nH]c3ccccc23)NC1=S (centres undefined) | -0.978% [at 25.7 µM] (inactive)
16 | CC[C@H](CC#N)OC(=O)N[C@@H](C)c1cccc(NC(=O)Nc2ccc(-c3cnco3)c(OC)c2)c1 | -2.68% (inactive)
17 | COc1nccc(-c2c(-c3ccc(F)cc3)ncn2C2CCNCC2)n1 | 4.91% (inactive)
18 | CN1CCc2c(n(Cc3ccc(C(=O)NO)cc3)c3ccccc23)C1 | 2.73% (inactive)
19 | NS(=O)(=O)c1ccc(Nc2nc(OCC3CCCCC3)c3[nH]cnc3n2)cc1 | -0.678% (inactive)

Row | Structure (SMILES) | activity, negative = inhibition
20 | CN(C)CCCNC(=O)c1ccc(-c2cc(O)c3ncccc3c2)cc1 | -3.1% (inactive)
21 | C[C@@]1(C(=O)Nc2ccc(F)nc2)CCCN1c1nc(Nc2cc(C3CC3)[nH]n2)c2cccn2n1 | -4.32% (inactive)
22 | CNC(=O)c1c(-c2ccc(F)cc2)oc2cc(N(CCO)S(C)(=O)=O)c(C3CC3)cc12 | 3.12% (inactive)
23 | COc1ccc(Cn2ccc3ccc(C(=O)NO)cc32)cc1 | -8.83% (inactive)
24 | NS(=O)(=O)c1cc(Cl)c(Cl)c(S(N)(=O)=O)c1 | 2.26% (inactive)
25 | O=C(c1ccc(C(=O)N2CCC(N3CCCC3)CC2)c(Nc2ccccc2)c1)N1CCC(N2CCCC2)CC1 | 2% (inactive)
26 | CC1CCN(c2cc(N3CCN(C)CC3)ccc2NC(=O)c2cc(C#N)c[nH]2)CC1 | 4.12% (inactive)
27 | COc1cc(Nc2nc3ccccc3nc2NS(=O)(=O)c2ccc(NC(=O)c3ccc(C)c(OC)c3)cc2)cc(OC)c1 | -12.6% (inactive)
28 | CN1c2ccccc2C(=O)N2CCc3c([nH]c4ccccc34)C21 (centres undefined) | -8.73% (inactive)
29 | Cc1ccc2c(c1)C(=O)[C@]1(O)CCN(c3ccccc3)C1=N2 | -16.9% (inactive)
30 | Cc1cc(C(C)Nc2ccccc2)c2nc(N3CCOCC3)cc(=O)n2c1 (centres undefined) | -1.6% (inactive)
31 | CCNC(=O)c1noc(-c2cc(C(C)C)c(O)cc2O)c1-c1ccc(CN2CCOCC2)cc1 | -6.59% (inactive)
32 | CN1CCN(c2cccc(Nc3nc4c(-c5ccc(S(C)(=O)=O)cc5)cccn4n3)c2)CC1 | -3.71% (inactive)
33 | O=C(Nc1ccc(OC(F)(F)F)cc1)c1sccc1NCc1ccnc2ccccc12 | 1.7% (inactive)
34 | CCN1CCN(c2ccc(Nc3cc(N(C)C(=O)Nc4c(Cl)c(OC)cc(OC)c4Cl)ncn3)cc2)CC1 | 0.384% (inactive)

tested on: not listed separately; test: Primary redox qHTS assay for identification of artifact compounds. (AID 1845223); settings: Amplex Red/HRP redox cycling with DTT, fluorescence; series mostly up to 53.8 µM; redox activity (% of DA3003): at the top concentration;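 note: 0% = DMSO and 100% = reference compound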
Outline: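 Amplex Red (25 uM) and HRP (250 mU/mL) in HBSS, with compounds for 15 min, then 250 uM DTT for 30 min, room temperature, dark. Fluorescence 525/598 nm read; normalized to DMSO and 10 uM DA3003; Hill fit.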

Row | Structure (SMILES) | redox activity (% of DA3003)
35 | Nc1[nH]nc2nnc(-c3c(-c4ccccc4)nn4ccccc34)cc12 | -5.12% (inactive)
36 | C[C@@H]1CCO[C@H]2Cn3cc(C(=O)NCc4ccc(F)cc4F)c(=O)c(O)c3C(=O)N12 | 10.7% (inactive)
37 | c1ccc(CNc2nc(N3CCOc4ccccc43)nc3c2CCCC3)cc1 | -0.174% (inactive)
38 | C[C@H](c1ccc(F)cc1CCCC(=O)O)N(c1cc(F)ccc1F)S(=O)(=O)c1ccc(Cl)cc1 | 11.6% (inactive)
39 | O=S(=O)(O)c1ccc2cc(N=Nc3cc(S(=O)(=O)O)c4cccnc4c3O)ccc2c1 | 5.44% (inactive)
40 | Cc1cc(-c2ncc(CC(=O)Nc3ccc(-c4cnccn4)cn3)cc2C)ccn1 | -7.22% (inactive)
41 | N#Cc1ccc(Oc2ccc3c(c2)COB3O)cc1 | -2.27% (inactive)
42 | COc1nc(C)cnc1NS(=O)(=O)c1cccnc1-c1ccc(-c2nnco2)cc1 | -4.3% (inactive)
43 | CN(C)c1ccc(-c2nc3ncc(Cl)c(N4CCN(CC(=O)Nc5nccs5)CC4)c3[nH]2)cc1 | 4.64% [at 25.6 µM] (inactive)
44 | Cc1nc(C(=O)NCC(=O)O)c(O)c2ccc(Oc3ccccc3)cc12 | 9.38% (inactive)
45 | O=C(CCCN1CCN(c2ccc(F)cc2)CC1)NC1c2ccccc2CSc2ccccc21 (centres undefined) | 5.58% (inactive)
46 | COc1ccc(-c2nc3ccc(C4=NNC(=O)CC4C)cc3[nH]2)cc1 (centres undefined) | 1.64% (inactive)
47 | CN1C(=O)C(Cc2c[nH]c3ccccc23)NC1=S (centres undefined) | -2.04% [at 25.6 µM] (inactive)
48 | CC[C@H](CC#N)OC(=O)N[C@@H](C)c1cccc(NC(=O)Nc2ccc(-c3cnco3)c(OC)c2)c1 | 3.21% (inactive)
49 | COc1nccc(-c2c(-c3ccc(F)cc3)ncn2C2CCNCC2)n1 | -8% (inactive)
50 | CN1CCc2c(n(Cc3ccc(C(=O)NO)cc3)c3ccccc23)C1 | 12.4% (inactive)
51 | NS(=O)(=O)c1ccc(Nc2nc(OCC3CCCCC3)c3[nH]cnc3n2)cc1 | 7.74% (inactive)
52 | C[C@@]1(C(=O)Nc2ccc(F)nc2)CCCN1c1nc(Nc2cc(C3CC3)[nH]n2)c2cccn2n1 | -3.41% (inactive)
53 | CS(=O)(=O)c1ccc(C2=C(c3ccccc3)C(=O)OC2)cc1 | -4.77% (inactive)
54 | CNC(=O)c1c(-c2ccc(F)cc2)oc2cc(N(CCO)S(C)(=O)=O)c(C3CC3)cc12 | -0.613% (inactive)
55 | COc1ccc(Cn2ccc3ccc(C(=O)NO)cc32)cc1 | -8.78% (inactive)
56 | NS(=O)(=O)c1cc(Cl)c(Cl)c(S(N)(=O)=O)c1 | -3.39% (inactive)
57 | CC1CCN(c2cc(N3CCN(C)CC3)ccc2NC(=O)c2cc(C#N)c[nH]2)CC1 | -5.71% (inactive)
58 | COc1cc(Nc2nc3ccccc3nc2NS(=O)(=O)c2ccc(NC(=O)c3ccc(C)c(OC)c3)cc2)cc(OC)c1 | -7.4% (inactive)
59 | CN1c2ccccc2C(=O)N2CCc3c([nH]c4ccccc34)C21 (centres undefined) | -4.25% (inactive)
60 | Cc1ccc2c(c1)C(=O)[C@]1(O)CCN(c3ccccc3)C1=N2 | -0.289% (inactive)
61 | Cc1cc(C(C)Nc2ccccc2)c2nc(N3CCOCC3)cc(=O)n2c1 (centres undefined) | 14.4% (inactive)
62 | CCNC(=O)c1noc(-c2cc(C(C)C)c(O)cc2O)c1-c1ccc(CN2CCOCC2)cc1 | -3.03% (inactive)
63 | O=C(Nc1ccc(OC(F)(F)F)cc1)c1sccc1NCc1ccnc2ccccc12 | -0.255% (inactive)
64 | CCN1CCN(c2ccc(Nc3cc(N(C)C(=O)Nc4c(Cl)c(OC)cc(OC)c4Cl)ncn3)cc2)CC1 | -5.71% (inactive)
